Screening results from PubChem.
Pf growth 96h = inhibits malaria parasite growth, 96 h; P. falciparum luciferase reporter growth, 96 h; Potency, µM (highest dose often 28.7 µM), most hits filed as inhibitors; 320,000 tested, 6.9% active; AID 504834
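P. falciparum expressing integrated firefly luciferase, in erythrocytes at 2% hematocrit, 0.05% parasitemia, incubated with compounds 96 h at 37 C, 5% CO2. Growth inhibition read as loss of luminescence; two-generation exposure targets delayed-death apicoplast inhibitors.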
AMA1 RON2 block = disrupts binding of P. falciparum AMA1 to RON2. AlphaScreen AMA1-biotinylated RON2 peptide binding. Potency, µM (titrated, usually from 58.2 µM), hits mostly inhibitors. 360,000 tested, 0.2% active. AID 720542; also: nearly all actives have a fitted effect of over 45% in size
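AMA1 (3D7) with his tag at 25 nM final met compounds first, then biotinylated RON2 peptide at 25 nM; detection used donor plus acceptor beads, 10 µg/mL apiece, read by AlphaScreen after 30 min at room temperature.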
Pf growth 48h = P. falciparum growth inhibition at 48 hours (one generation). P. falciparum luciferase growth in erythrocytes, 48 h. Potency, µM (highest dose often 28.7 µM), most hits filed as inhibitors. 310,000 tested, 5.9% active. AID 504832
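Luciferase-expressing parasites in RBCs, 2% Hct / 0.1% parasitemia final; RPMI 1640 + 0.5% Albumax; 37 C, 5% CO2, one generation; luminescence read-out, lower signal = inhibition.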
HCV inh = inhibitors of hepatitis C virus infection; Huh7.5.1 HCVcc-Cre infection, luciferase reporter, 44 h; Potency, µM (top dose mostly 41.8 µM), usual class: inhibitors; 340,000 tested, 3.4% active
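Luciferase read-out (15 sec integration) after a 15 min room-temperature substrate step quantifies HCVcc-Cre infection. Cells, 1,000 per well, had compound added 4 h post-plating, then virus at ~0.5 moi, and were cultured 44 h.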
A number is an active result; 0 = inactive; ? = inconclusive; - = not tested or not shown; [ ] = dose if it differs, or a comment. An excerpt weighted towards active compounds, which were near 11% of everything screened. Calls follow the shape of the dose curve; as a rule, active = well fitted curve in the direction sought with a large enough effect; inconclusive = small, poorly fitted or top-dose-only effect, or another doubt; inactive = no such curve, though single readings can be large; an effect the other way counts as inactive or inconclusive.

SMILES	Pf growth 96h	AMA1 RON2 block	Pf growth 48h	HCV inh
CCOc1ccc2nc(NC(=S)NCc3ccccc3)sc2c1	4.1µM	0	-	0
CCc1ccccc1Oc1ccc(S(=O)(=O)N2CCN(C)CC2)cn1	0	0	0	0
O=C(COc1ccc2ccccc2c1)N1c2ccccc2Sc2ccccc21	13µM	0	?	0
CC(C)COc1ccc(C(=O)NCc2ccco2)cc1	-	0	12µM	?
COC(C[C@H](O)[C@@H](C)[C@H](O)COCc1ccccc1)OC	0	0	0	0
Cc1nn(C)c2ncc(C(=O)c3ccccc3O)cc12	0	0	0	0
Cc1nc2c(OCc3ccc(OC(F)F)cc3)cccn2c1N(C)C(=O)CCC1CCCC1	-	0	-	-
Cc1ccc(C(=O)N2CCN(c3ccccc3)CC2)cc1S(=O)(=O)N1CCCC1	0	0	?	?
Oc1[nH]c2c(Cl)cc(Cl)cc2c1N=NC(=S)NCC1CCCO1 (stereo not given)	6.6µM	0	1.9µM	?
COc1ccc(-c2csc(NC(=O)COC(=O)C3=COCCO3)n2)cc1	0	0	0	0
Cc1cccc(C)c1NC(=O)CN(c1ccccn1)S(=O)(=O)c1ccccc1	0	0	?	0
CC1(c2ccccc2)CC(C)(C)N2C(=O)Cc3cccc1c32 (stereo not given)	0[5.75 µM]	0	14.7µM	0
Cc1nc(N2CCCCC2)sc1C(=O)c1ccc(SCCO)c([N+](=O)[O-])c1	0	?	0	1.1µM
Cc1cc(C)cc(N2CCN(C(=O)N3CCOCC3)CC2)c1	6.6µM	0	0	0
Cc1ccc(NC(=O)N2CCC(NC(=O)c3cccc(C)c3)CC2)cc1	10µM	0	?	0
COc1ccc(-c2cc3c(o2)CCCC3OCCN2CCOCC2)cc1 (stereo not given)	-	0	-	-
COc1ccc(C2=Nn3c(nnc3-c3ccncc3)SC2)cc1	0	0	-	0
O=[N+]([O-])c1ccc(N2CCOCC2)cc1NC(c1ccccc1)c1ccccc1	2.1µM	?	?	?
COc1ccc(C(C)NCCC(c2ccc(OC(C)C)cc2)c2ccccc2OC)cc1 (stereo not given)	?	0	?	10µM
O=C(Nc1cccc(NC(=O)c2cccc([N+](=O)[O-])c2)n1)c1cccc([N+](=O)[O-])c1	?	0	0	?
COc1ccccc1Cn1c(=S)[nH]c2cc(C(=O)NCCCN3CCOCC3)ccc2c1=O	0	0	?	?
CCOc1ccc(C(=O)CC(NCc2cccs2)C(=O)O)cc1 (stereo not given)	0	0	?	?
COC(=O)c1ccc(/C=C/c2c(-c3ccsc3)sc3ccccc23)cc1	?	0	?	10µM
O=C(C1CCC(CNS(=O)(=O)c2cccs2)CC1)N1CCCCC1 (stereo not given)	0	0	-	0
O=C(NN1CCCCC1)c1cnn2c(C(F)F)cc(-c3ccccc3)nc12	0	0	0	?
SMILES	Pf growth 96h	AMA1 RON2 block	Pf growth 48h	HCV inh
O=C(Nc1cc2c(cc1Cl)-c1ccc([N+](=O)[O-])cc1C2=NO)C(F)(F)F	-	0	-	?
COc1ccc(CN2C(=O)c3ccc(C(=O)O)cc3C2=O)cc1	9.3µM	0	-	0
COc1cc(NC(=O)c2ccc(Cl)cc2)c(OC)cc1NC(=O)CN1CCCCC1	0	?	0	7.9µM
COC(=O)c1cc2sc(Cl)cc2n1Cc1nc(-c2cccc(C)c2)oc1C	0	-	-	-
COc1ccc(N2C(=O)CSC23C(=O)N2c4c(cccc43)C(C)=CC2(C)C)cc1 (stereo not given)	7.4µM	0	-	?
COc1ccc(C(NC(C)=O)c2ccc3cccnc3c2O)c(OC)c1 (stereo not given)	3.3µM	0	1.7µM	5µM
O=C(Nc1ccc(C(=O)N2CCCC2)cc1)c1ccccc1Br	0	0	0	0
COc1cccc(N(CC(=O)N2CCN(C)CC2)S(=O)(=O)c2ccc(C)cc2)c1	12µM	0	0	0
Cc1nn(C)c2ncc(C(=O)c3cc(F)ccc3O)cc12	10µM	0	-	0
COc1cc(Cl)c(CNC[C@H]2O[C@@H](n3cnc(C(N)=O)n3)[C@H](O)[C@@H]2O)c(Cl)c1O	-	0	-	0
Cc1ccc(-c2cc(C(=O)N/N=C/c3cccnc3)c3ccccc3n2)cc1C	-	0	-	0
COc1ccc(C)cc1N(CC(=O)Nc1cccnc1)S(=O)(=O)c1ccccc1	0	0	?	0
Cc1ccc(Cl)cc1NC(=O)COC(=O)CSc1ccccc1	-	0	-	0
O=C(N/N=C/c1ccc(N2CCOCC2)cc1)c1ccccc1OCCOc1ccccc1	?	0	?	8.9µM
COc1ccc([C@]23Cc4cc(C#N)ccc4C(O2)c2c(cc(-c4ccccc4)oc2=O)O3)cc1	0[5.75 µM]	-	?	-
Cc1ccc(CNC(=O)CN2C(=O)C3(OCCCO3)c3ccccc32)cc1	10.4µM	0	0	0
Cc1cccc2c1N(CCCOc1ccc(C(C)(C)C)cc1)C(=O)C2=O	9.3µM	?	-	?
CCOC(=O)N1CCN(C(=O)C(=O)Nc2sc3c(c2C(=O)O)CC(C)(C)OC3)CC1	?	0	0	0
COc1ccc(/C=N/NC(=O)COc2ccccc2-c2ccccc2)cc1	?	0	?	5.6µM
CCCOc1ccc(N2CC(C(=O)Nc3ccccc3C(=O)NCc3ccco3)CC2=O)cc1 (stereo not given)	0	0	9.3µM	?
Cc1ccc(-n2c(C)nnc2SCC(=O)N(C)C2CCS(=O)(=O)C2)cc1 (stereo not given)	?	0	?	0
CCc1noc(C)c1C(=O)Nc1nc(-c2ccc(F)cc2)c(C)s1	?	0	0	0
Cc1nnnn1/C(=C\c1ccccc1)C(=O)OCC(=O)Nc1cccc(S(=O)(=O)N(C)C)c1	0	0	0	10µM
Brc1ccc2c(c1)OCCOCCOCCOCCOCCO2	10.4µM	0	0	0
COc1ccccc1CCNC(=O)c1nccnc1C(=O)O	0	0	0	0
SMILES	Pf growth 96h	AMA1 RON2 block	Pf growth 48h	HCV inh
COC(=O)/C=C1\SC(N2CCOCC2)=C(c2ccc(OC)cc2)C1=O	0	0	?	0
Cc1ccn2c(Nc3ccccc3C)c(-c3ccccn3)nc2c1	0	0	?	4µM
CCc1nn2c(N3CCOCC3)cc(C)nc2c1-c1ccccc1	0	0	0	0
O=S(=O)(Nc1ccc(O)c(Sc2nc3ccccc3s2)c1)c1ccc(F)cc1	0	0	0	0
CC(C)(Oc1ccc(Cl)cc1)C(=O)N/N=C/c1cn[nH]c1-c1ccccc1	?	0	-	0
Cc1onc(-c2ccccc2)c1CNC(=O)Nc1ccc(F)cc1F	?	0	?	?
CCN(Cc1ccccc1)S(=O)(=O)c1ccc(C(=O)Nc2nnc(C)o2)cc1	?	0	9.3µM	?
